Reference: ChEMBL document CHEMBL3988442, “University of Dundee, Small-Polar-MMV Screening Library” (2021)
The whole screen tested about 48,000 compounds, of which about 13,000 (27%) showed an effect of 50% or more. Some of the results follow.

Test system: Wolbachia pipientis
Test: Anti-Wolbachia Cell-Based Screen
Type: functional
Design: scale not given: in the data most compounds retested in dose-response had high values
Conditions: 5 µM

Row | SMILES | Percent Effect [%]
1 | COCCc1noc(CN(C)c2cc(C)ncn2)n1 | -9.011
2 | Cc1cc(C)c(CNC(=O)NCC2CCCN2C)c(=O)[nH]1 (stereo unspecified) | -15.32
3 | Cn1ccnc1CN1CCC2(CC1)CCN(Cc1ccoc1)C2.O=C(O)C(F)(F)F.O=C(O)C(F)(F)F | -4.24
4 | CC(C)CN1CC(c2nc(C3CC3)n[nH]2)CC1=O (stereo unspecified) | 4.423
5 | CCNC(=O)N1CCC2(CC1)CCn1c(C3CC3)cnc12 | 0.3432
6 | NC(=O)CN1CCC(NC(=O)Nc2nccs2)CC1 | 9.96
7 | O=C(NCCN1CCCCC1)C(c1ccccc1)N1CCCC1 (stereo unspecified) | 103.1
8 | c1cnn(CC2CN(CC3CCCC3)CCO2)c1 (stereo unspecified) | 7.004
9 | NC(=O)CN1CC(O)c2ccccc2S1(=O)=O (stereo unspecified) | 96.32
10 | COc1ccccc1C(=O)Nc1c(F)c(C(=O)N2CCCC2)nn1C | 113.5
11 | COc1ccc(CNCC2CNc3ccnn3C2)cn1 (stereo unspecified) | 96.76
12 | CN(C)CCOCC1CN(C(=O)c2cscn2)Cc2ccnn2C1 (stereo unspecified) | -0.6425
13 | CCc1noc(CS(=O)(=O)C(C)c2nc(C3CC3)no2)n1 (stereo unspecified) | -17.73
14 | CCc1nc(C2CCCN2c2ncc(Br)cn2)no1 (stereo unspecified) | -1.956
15 | CC(C)=Cc1c(-c2ccccc2)ncn1CCS(C)(=O)=O | -13.72
16 | Cc1nc(CN2CCCN(C(=O)c3cccn3C)CC2)cs1 | -4.038
17 | Cc1c(C(=O)NCCC(=O)N2CCCC2)oc2c(F)cccc12 | 5.296
18 | CC1N(c2cnn(C)c2)C(=O)COC12CCN(c1ncccn1)CC2.O=C(O)C(F)(F)F (stereo unspecified) | 116.4
19 | O=C(NC1CC1)C1CNCCN1C(=O)COc1ccc2c(c1)OCO2 (stereo unspecified) | 8.797
20 | CCCc1ncc(C(=O)N2CCOC(c3nc(C)n[nH]3)C2)s1 (stereo unspecified) | 1.166
21 | COc1ccc(CN(C)c2ccc(-c3nccn3C)nn2)cc1OC | -9.583

Row | SMILES | Percent Effect [%]
22 | Fc1ccc(CN2CCCC(Cn3cncn3)C2)c2ncccc12 (stereo unspecified) | 0.09463
23 | CCC(CC)(CNC(=O)c1cccn1Cc1cccnc1)N(C)C | -9.831
24 | Cc1cc(N2CCOC(C(F)(F)F)C2)nc(-c2ccccc2O)n1 (stereo unspecified) | 0.367
25 | CN(Cc1csc(-c2cccs2)n1)C(=O)CCn1ccc(=O)[nH]c1=O | -14.37
26 | CS(=O)(=O)CCC(=O)NC1(c2cccc(Br)c2)CC1 | -24.79
27 | Cn1ncc(NC(=O)c2noc3c2CCCC3)c1C(=O)N1CCCCC1 | 98.83
28 | CCc1nc2c(NCC3COc4cc(OC)ccc4C3)ncnc2o1 (stereo unspecified) | -96.33
29 | Cc1c(C(=O)N2CCCC2c2cnn(C)c2)nnn1-c1ccccc1 (stereo unspecified) | -1.391
30 | CCCN(C(=O)CCS(=O)(=O)Cc1ccccc1)c1cccc(C)c1 | -47.75
31 | CCC(C)NC(=O)c1ccc(CNC(=O)COC)cc1 (stereo unspecified) | 4.124
32 | O=C(c1ccoc1)N1CCC2(C1)CN(c1ncccn1)C2 | -1.221
33 | O=S1(=O)C[C@@H]2[C@H](C1)N(Cc1cc(Cl)cc(Cl)c1)CCN2CCO | 13.48
34 | Cc1cc(Nc2ccc(F)cn2)cc(C2CCN(Cc3ncc[nH]3)C2)n1 (stereo unspecified) | 87.11
35 | N[C@H]1CN(C(=O)Cc2cc(F)cc(Cl)c2)C[C@@H]1C1CC1 | -8.09
36 | COCCN(CCC#N)S(=O)(=O)c1cc(F)cc(F)c1 | -7.872
37 | CN(Cc1ccco1)C[C@H]1OC[C@@H]2CCN(Cc3nccs3)C[C@@H]21 | -15.41
38 | O=C(CN1CCCCCC1)NCCSc1cnn[nH]1 | -5.638
39 | Cc1[nH]c(=O)[nH]c(=O)c1CN1CCCC(CCc2ccc(F)cc2F)C1 (stereo unspecified) | 2.06
40 | Cc1cnc(CNC(=O)CC2CCc3ccccc32)cn1 (stereo unspecified) | 1.8
41 | O=C(O)C(=O)O.c1cncc(-c2noc(C3CN(Cc4cccs4)C3)n2)c1 | 13.98
42 | O=S(=O)(NCCNc1cc(-n2cccc2)ncn1)c1cccs1 | 9.931

Row | SMILES | Percent Effect [%]
43 | CCCS(=O)(=O)N1C[C@H]2C[C@H](C(=O)N(C)C)[C@@H](C1)O2 | 1.854
44 | COc1cn(-c2ccccc2)nc1C(=O)NCCCN1CCCC(C)C1 (stereo unspecified) | 0.4079
45 | Fc1cnc(N2CCCn3c(nnc3Cn3ccnc3)C2)nc1.O=C(O)C(F)(F)F | -11.56
46 | CCc1cnc(CN2CCC(O)(c3cc(OC)cc(OC)c3)CC2)o1 | -1.491
47 | Brc1cc2c(cc1CN1CCC(N3CCCCC3)CC1)OCCO2 | -3.138
48 | Cc1nc2c(c(C)c1CC(=O)Nc1cccc(C#N)c1)c(=O)[nH]n2C | -6.097
49 | Cc1nn(C)cc1S(=O)(=O)NCC(c1ccccc1)N1CCCCCC1.Cl (stereo unspecified) | 112.3
50 | CC(C)Nc1nc2c(s1)C(=O)CN(CC1CC1)C2 | 101.7
51 | Cc1cccc(CN2CCCC2c2cccc(CCC(=O)O)n2)c1 (stereo unspecified) | 96.42
52 | CC(=O)N1CCCC1c1csc(Nc2cnccn2)n1 (stereo unspecified) | -5.394
53 | CCn1cc(CN2CCC(CNC(C)=O)CC2)cc1C#N | 3.567
54 | COc1cccc(CNCc2ccc(NC(=O)NC(C)C)cc2)c1 | 98.55
55 | O=C(c1ccco1)N1CCCC2(CCN(CCN3CCCC3)C2=O)C1 (stereo unspecified) | 0.2637
56 | CS(=O)(=O)CCCNc1cccc(COC2CCCCC2)c1 | 108.4
57 | O=C(COc1ccc(Cl)cc1)NCc1nncn1C1CC1 | -10.37
58 | COc1cccc(Nc2nc(-c3ccncc3)nc3c2CNCC3)c1.Cl | 140.9
59 | COCCNc1ncc(-c2onc(C)c2C)c(-c2ccco2)n1 | 94.53
60 | O=C(CNc1nc(C2CC2)ns1)N1CCc2sccc2C1 | -3.427
61 | Nc1cc(-c2c[nH]nc2C2CCCN2S(=O)(=O)c2ccccc2)ccn1 (stereo unspecified) | 96.1
